Our source for the log2 fold change values is the supplement of paper PMC10849652.

Targets with a hit are over-represented here; the source holds about 7,900 in all. About 0.6% of all pairs of compound and target were hits. Values without a mark were called inactive.

Holding throughout (test): log2 fold change, soluble protein after heating vs DMSO (PISA); higher = thermal stabilisation; K562 cells, 10 uM, 30 min; active = over 0.2 and 3.5 SD of the protein, either way, in both replicates (recomputed)
Compound in assay [1]: COC1=CC=C(C=C1)CN2C=CC3=C2C=C(C=C3)C(=O)NO
The procedure, abridged: (§1)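 For each measurement, 10 μM compound was applied for 30 min to K562 cells at 2×10^6 cells/mL. Aliquots were heated for 3 min across 48°C-58°C, pooled, and extracted in PBS with 0.5% NP-40 at 4°C; the supernatant after 21,000xg for 90 min was soluble protein. This was quantified by TMTpro 16plex LC-MS/MS with channel sums equalised, and thermal stability was reported relative to control samples from duplicates, on a log2 fold-change scale.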

Compound in a further assay: CON(C)C(=O)N1N=C(c2cc(F)ccc2F)S[C@@]1(CCCN)c1ccccc1 [filanesib]
In short, it runs like this: as §1

Compound in the next assay: CO[C@H]1C[C@@H]2CC[C@@H](C)[C@@](O)(O2)C(=O)C(=O)N2CCCC[C@H]2C(=O)O[C@H]([C@H](C)C[C@@H]2CC[C@H](n3cnnn3)[C@H](OC)C2)CC(=O)[C@H](C)/C=C(\C)[C@@H](O)[C@@H](OC)C(=O)[C@H](C)C[C@H](C)/C=C/C=C/C=C/1C [zotarolimus]
The procedure, abridged:
as §1

Compound in the next assay: COc1cc(C(=O)O)ccc1NC(=O)[C@@H]1N[C@@H](CC(C)(C)C)[C@](C#N)(c2ccc(Cl)cc2F)[C@H]1c1cccc(Cl)c1F [idasanutlin]
In short, it runs like this:
as §1

Compound in another assay: COc1cc(Nc2ncc3c(n2)-c2ccc(Cl)cc2C(c2c(F)cccc2OC)=NC3)ccc1C(=O)O [alisertib]
In short, it runs like this:
as §1

Compound in assay [2]: COc1cc2nc(-c3cc(F)ccc3O)nc(N[C@@H]3CNC[C@H]3C(C)(C)O)c2cc1OC
The procedure, abridged:
as §1

Compound in another assay: COc1cc2ncnc(Nc3ccc(F)c(Cl)c3)c2cc1OCCCN1CCOCC1 [gefitinib]
In short, it runs like this: as §1

Compound in assay [3]: COc1cccc2cc(-c3nc([C@H]4CC[C@H](C(=O)O)CC4)n4ncnc(N)c34)[nH]c12
The procedure, abridged:
as §1

Compound in the next assay: CS(=O)(=O)CCNCc1ccc(-c2ccc3ncnc(Nc4ccc(OCc5cccc(F)c5)c(Cl)c4)c3c2)o1 [lapatinib]
The procedure, abridged:
as §1

Compound in the next assay: CS(=O)(=O)N1CCN(Cc2cc3nc(-c4cccc5[nH]ncc45)nc(N4CCOCC4)c3s2)CC1 [pictilisib]
The procedure, abridged:
as §1

Chain of UniProt Q96EK5 (Q96EK5 whole entry, looked up): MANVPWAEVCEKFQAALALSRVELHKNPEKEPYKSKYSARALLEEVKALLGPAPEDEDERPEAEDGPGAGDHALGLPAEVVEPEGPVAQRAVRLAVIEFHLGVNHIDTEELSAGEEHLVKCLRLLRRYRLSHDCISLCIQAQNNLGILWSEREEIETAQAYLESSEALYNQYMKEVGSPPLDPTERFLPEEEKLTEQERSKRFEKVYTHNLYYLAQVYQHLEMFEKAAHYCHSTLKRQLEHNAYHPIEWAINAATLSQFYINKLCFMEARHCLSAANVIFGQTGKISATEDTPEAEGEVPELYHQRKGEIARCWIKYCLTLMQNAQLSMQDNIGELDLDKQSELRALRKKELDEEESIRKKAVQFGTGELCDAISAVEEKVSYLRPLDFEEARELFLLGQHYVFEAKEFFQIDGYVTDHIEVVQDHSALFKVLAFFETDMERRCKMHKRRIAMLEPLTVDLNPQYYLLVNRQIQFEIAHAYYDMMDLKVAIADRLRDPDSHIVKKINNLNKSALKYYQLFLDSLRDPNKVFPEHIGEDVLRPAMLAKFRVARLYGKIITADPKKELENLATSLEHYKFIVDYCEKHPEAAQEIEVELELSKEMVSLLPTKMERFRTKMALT
Chain of UniProt A1L0T0 (A1L0T0 whole entry, looked up): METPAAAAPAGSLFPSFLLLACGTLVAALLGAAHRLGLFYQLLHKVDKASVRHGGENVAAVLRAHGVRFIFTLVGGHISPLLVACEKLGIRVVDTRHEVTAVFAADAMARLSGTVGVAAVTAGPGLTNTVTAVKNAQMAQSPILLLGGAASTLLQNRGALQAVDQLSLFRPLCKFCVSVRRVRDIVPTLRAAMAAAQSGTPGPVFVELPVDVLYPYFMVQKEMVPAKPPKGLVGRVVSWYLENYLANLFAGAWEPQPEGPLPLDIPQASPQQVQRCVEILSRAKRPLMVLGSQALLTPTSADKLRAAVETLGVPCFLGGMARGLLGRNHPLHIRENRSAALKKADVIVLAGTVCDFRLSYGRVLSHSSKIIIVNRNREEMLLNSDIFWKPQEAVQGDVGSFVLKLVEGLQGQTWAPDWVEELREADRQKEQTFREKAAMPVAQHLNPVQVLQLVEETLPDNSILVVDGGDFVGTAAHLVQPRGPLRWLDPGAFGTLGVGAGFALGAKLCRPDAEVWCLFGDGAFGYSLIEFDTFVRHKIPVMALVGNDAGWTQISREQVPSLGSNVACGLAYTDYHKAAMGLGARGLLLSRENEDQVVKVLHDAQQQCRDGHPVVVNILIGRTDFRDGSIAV
Chain of UniProt Q8IWA4 (Q8IWA4 whole entry, looked up): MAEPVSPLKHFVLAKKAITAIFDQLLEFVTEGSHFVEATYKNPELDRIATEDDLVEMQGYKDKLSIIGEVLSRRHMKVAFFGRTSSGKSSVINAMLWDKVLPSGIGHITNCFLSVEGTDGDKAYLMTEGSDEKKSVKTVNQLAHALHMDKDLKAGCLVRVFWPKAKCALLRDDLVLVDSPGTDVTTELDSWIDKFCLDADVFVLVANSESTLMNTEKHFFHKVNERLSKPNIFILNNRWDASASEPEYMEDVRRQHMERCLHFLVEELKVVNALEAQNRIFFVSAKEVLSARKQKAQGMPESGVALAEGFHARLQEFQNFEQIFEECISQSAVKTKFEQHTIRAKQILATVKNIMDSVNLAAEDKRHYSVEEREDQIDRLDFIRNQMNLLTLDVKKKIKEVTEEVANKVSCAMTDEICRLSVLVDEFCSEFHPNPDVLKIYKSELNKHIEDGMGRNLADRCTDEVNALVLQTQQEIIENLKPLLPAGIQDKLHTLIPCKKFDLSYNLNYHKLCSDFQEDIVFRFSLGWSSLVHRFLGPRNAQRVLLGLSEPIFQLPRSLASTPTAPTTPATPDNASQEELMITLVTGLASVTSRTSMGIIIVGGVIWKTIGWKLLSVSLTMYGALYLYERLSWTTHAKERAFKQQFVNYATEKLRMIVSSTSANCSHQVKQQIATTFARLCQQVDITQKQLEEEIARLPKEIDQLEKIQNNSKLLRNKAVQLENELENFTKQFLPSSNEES
Chain of UniProt Q9NWZ3 (Q9NWZ3 whole entry, looked up): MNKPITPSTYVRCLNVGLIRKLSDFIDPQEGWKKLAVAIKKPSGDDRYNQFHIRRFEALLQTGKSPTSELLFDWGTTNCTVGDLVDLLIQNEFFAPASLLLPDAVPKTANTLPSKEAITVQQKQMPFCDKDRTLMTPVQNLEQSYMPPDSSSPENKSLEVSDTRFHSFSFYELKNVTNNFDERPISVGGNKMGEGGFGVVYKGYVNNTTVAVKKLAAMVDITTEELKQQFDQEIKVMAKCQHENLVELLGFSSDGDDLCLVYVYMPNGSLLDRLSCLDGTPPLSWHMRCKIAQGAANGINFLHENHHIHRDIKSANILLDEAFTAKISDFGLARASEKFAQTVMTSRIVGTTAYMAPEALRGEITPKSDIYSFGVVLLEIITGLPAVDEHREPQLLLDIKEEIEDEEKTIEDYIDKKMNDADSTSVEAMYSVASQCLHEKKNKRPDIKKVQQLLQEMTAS
Chain of UniProt Q86WA8 (Q86WA8 whole entry, looked up): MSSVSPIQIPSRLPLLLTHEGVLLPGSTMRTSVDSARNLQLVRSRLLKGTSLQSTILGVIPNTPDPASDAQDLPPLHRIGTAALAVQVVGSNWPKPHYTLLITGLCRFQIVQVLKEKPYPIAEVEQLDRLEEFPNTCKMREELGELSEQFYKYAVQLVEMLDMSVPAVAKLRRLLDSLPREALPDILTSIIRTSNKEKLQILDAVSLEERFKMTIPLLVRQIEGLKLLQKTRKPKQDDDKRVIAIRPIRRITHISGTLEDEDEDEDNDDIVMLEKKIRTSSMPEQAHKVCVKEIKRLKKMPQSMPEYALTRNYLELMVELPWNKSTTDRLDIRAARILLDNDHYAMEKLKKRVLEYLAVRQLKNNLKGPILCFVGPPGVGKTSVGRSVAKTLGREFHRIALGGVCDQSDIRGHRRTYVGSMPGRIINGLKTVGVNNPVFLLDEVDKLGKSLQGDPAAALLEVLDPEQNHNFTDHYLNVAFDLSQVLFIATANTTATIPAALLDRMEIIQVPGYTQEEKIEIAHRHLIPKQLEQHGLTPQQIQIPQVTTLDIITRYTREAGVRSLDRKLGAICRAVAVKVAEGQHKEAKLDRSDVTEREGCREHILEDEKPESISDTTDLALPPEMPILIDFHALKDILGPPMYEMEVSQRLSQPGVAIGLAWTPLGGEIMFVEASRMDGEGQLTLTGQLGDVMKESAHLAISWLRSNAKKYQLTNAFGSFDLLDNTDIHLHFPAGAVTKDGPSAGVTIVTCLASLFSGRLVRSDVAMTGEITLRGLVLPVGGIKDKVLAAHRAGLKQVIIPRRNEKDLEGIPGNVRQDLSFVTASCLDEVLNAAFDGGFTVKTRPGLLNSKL
Chain of UniProt P32019 (P32019 whole entry, looked up): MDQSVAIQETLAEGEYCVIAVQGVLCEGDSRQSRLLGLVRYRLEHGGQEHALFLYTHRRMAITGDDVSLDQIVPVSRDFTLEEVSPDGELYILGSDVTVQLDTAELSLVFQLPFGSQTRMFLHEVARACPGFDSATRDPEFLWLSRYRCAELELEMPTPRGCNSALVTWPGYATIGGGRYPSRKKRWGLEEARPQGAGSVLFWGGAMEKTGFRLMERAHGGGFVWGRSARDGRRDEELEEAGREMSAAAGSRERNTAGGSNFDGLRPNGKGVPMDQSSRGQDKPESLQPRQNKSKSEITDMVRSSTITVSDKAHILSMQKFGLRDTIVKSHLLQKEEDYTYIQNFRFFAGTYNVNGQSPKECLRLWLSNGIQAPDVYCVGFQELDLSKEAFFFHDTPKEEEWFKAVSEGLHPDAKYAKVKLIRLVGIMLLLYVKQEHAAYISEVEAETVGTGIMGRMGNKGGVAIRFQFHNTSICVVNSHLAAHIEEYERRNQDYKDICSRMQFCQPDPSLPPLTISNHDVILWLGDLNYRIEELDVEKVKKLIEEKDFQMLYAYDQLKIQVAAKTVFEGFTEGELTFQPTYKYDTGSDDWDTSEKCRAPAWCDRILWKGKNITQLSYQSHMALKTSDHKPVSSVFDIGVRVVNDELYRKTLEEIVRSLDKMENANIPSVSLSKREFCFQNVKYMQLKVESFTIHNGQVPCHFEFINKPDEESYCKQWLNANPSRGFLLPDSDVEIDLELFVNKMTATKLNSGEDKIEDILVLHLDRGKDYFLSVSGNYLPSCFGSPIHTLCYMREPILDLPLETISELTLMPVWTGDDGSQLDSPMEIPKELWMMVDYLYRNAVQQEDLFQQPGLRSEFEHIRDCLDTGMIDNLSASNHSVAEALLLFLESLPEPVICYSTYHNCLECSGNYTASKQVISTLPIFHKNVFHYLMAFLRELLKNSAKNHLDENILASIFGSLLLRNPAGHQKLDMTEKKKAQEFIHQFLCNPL
Chain of UniProt Q7L2J0 (Q7L2J0 whole entry, looked up): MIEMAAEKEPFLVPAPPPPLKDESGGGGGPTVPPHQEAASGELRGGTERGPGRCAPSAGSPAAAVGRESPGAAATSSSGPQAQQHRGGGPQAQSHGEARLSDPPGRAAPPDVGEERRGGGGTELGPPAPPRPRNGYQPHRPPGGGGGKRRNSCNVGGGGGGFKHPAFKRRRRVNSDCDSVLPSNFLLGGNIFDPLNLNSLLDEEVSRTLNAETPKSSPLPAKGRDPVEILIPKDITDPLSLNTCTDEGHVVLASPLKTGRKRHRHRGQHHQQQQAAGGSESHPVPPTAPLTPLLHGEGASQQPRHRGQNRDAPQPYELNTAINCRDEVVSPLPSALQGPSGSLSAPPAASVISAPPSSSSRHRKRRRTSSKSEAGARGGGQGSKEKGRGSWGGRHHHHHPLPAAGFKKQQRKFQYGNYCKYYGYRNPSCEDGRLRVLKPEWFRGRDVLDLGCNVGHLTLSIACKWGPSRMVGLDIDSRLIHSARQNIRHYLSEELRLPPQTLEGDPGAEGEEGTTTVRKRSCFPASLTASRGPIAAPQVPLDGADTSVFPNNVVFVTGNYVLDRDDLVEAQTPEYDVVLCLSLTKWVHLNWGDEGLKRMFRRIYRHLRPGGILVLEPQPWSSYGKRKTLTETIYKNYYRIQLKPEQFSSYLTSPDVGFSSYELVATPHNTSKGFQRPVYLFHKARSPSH

For the target INPP5B (UniProt P32019), the log2 fold change is 0 in [1]; -0.015 with filanesib; 0.002 with zotarolimus; -0.003 with idasanutlin; 0.03 with alisertib; 0.052 in assay [2]. Moreover, the log2 fold change is -0.008 with gefitinib, -0.043 in assay [3], 0.006 with lapatinib and 0.04 in the assay with pictilisib.
Turning to LPIN1 isoform 7 (UniProt Q14693), the log2 fold change in [1] is -0.079; with filanesib it was 0.047; in the assay with zotarolimus it was -0.048; with idasanutlin, -0.03; with alisertib it was 0.046; in assay [2] it was 0.017. The log2 fold change was -0.018 in the assay with gefitinib, -0.041 in [3], -0.101 in the assay with lapatinib and -0.035 in the assay with pictilisib.
On to MFN1 (UniProt Q8IWA4), for which the log2 fold change in assay [1] is 0.042; with filanesib, -0.182; with zotarolimus, 0.06; in the assay with idasanutlin, 0.034; with alisertib, 0.262; in [2], -0.523 (active). Moreover, the log2 fold change with gefitinib was 0.017; in [3], 0.03; with lapatinib, 0.002; with pictilisib, 0.024.
Consider MIF (UniProt P14174), for which the log2 fold change in assay [1] is 0.027; with filanesib it was 0.024; with zotarolimus, 0.029; with idasanutlin, 0.043; with alisertib, 0.043; in assay [2] it was -0.082. The log2 fold change was 0.082 with gefitinib, -0.043 in assay [3], -0.034 with lapatinib and -0.141 in the assay with pictilisib.
Take KIFBP (UniProt Q96EK5): the log2 fold change in assay [1] was 0.058; with filanesib, -0.095; with zotarolimus, 0.074; in the assay with idasanutlin it was -0.09; with alisertib, 0.106; in [2], -0.028. The log2 fold change with gefitinib was 0.01; in [3] it was 0.01; with lapatinib, -0.049; with pictilisib, -0.071.
LONP2 (UniProt Q86WA8): the log2 fold change in assay [1] was -0.002; with filanesib it was -0.019; with zotarolimus, -0.02; in the assay with idasanutlin, -0.177; with alisertib, -0.115; in [2] it was 0.375. For the same target, the log2 fold change is 0.129 with gefitinib, 0.015 in assay [3], 0.1 in the assay with lapatinib and -0.041 with pictilisib.
With KHDRBS1 (UniProt Q07666), the log2 fold change in [1] was 0.06; with filanesib it was 0.041; with zotarolimus, -0.012; in the assay with idasanutlin, 0.002; in the assay with alisertib, 0.014; in assay [2] it was 0.129. Also, the log2 fold change with gefitinib is 0.026; in assay [3], 0.008; with lapatinib, -0.072; with pictilisib, -0.072.
MDC1 (UniProt Q14676): the log2 fold change in assay [1] was -0.055; with filanesib, 0.223; with zotarolimus, 0.005; in the assay with idasanutlin, 0.283; in the assay with alisertib, -0.028; in [2], -0.01. In addition, the log2 fold change in the assay with gefitinib is 0.032; in assay [3], -0.045; in the assay with lapatinib, 0.077; with pictilisib it was 0.08.
As for IRAK4 (UniProt Q9NWZ3), the log2 fold change is 0.012 in assay [1]; -0.028 with filanesib; 0.01 in the assay with zotarolimus; 0.004 with idasanutlin; -0.059 in the assay with alisertib; 0.104 in [2]. The log2 fold change with gefitinib is 0.109; in assay [3], 0.007; in the assay with lapatinib it was -0.004; in the assay with pictilisib, -0.099.
Take LMNB1 (UniProt P20700): the log2 fold change was -0.034 in assay [1]; 0.131 with filanesib; 0.053 in the assay with zotarolimus; 0.14 with idasanutlin; -0.075 with alisertib; -0.09 in assay [2]. Moreover, the log2 fold change in the assay with gefitinib is -0.002; in assay [3], 0.064; in the assay with lapatinib, 0.087; with pictilisib, 0.005.
As for IKZF1 (UniProt Q13422), the log2 fold change in [1] was -0.045; with filanesib it was -0.136; with zotarolimus it was 0.004; with idasanutlin, 0.037; with alisertib, -0.019; in [2] it was 0.01. Besides, the log2 fold change is 0.128 with gefitinib, 0.039 in [3], -0.041 with lapatinib and 0.026 in the assay with pictilisib.
In the case of ILVBL (UniProt A1L0T0), the log2 fold change in assay [1] was -0.008; with filanesib, 0.006; with zotarolimus, 0.072; with idasanutlin, -0.106; with alisertib it was -0.088; in assay [2] it was -0.001. Moreover, the log2 fold change is 0.075 with gefitinib, 0.082 in assay [3], -0.011 in the assay with lapatinib and 0.031 with pictilisib.
Consider KIF21A isoform 4 (UniProt Q7Z4S6), for which the log2 fold change in assay [1] is 0.014; with filanesib it was 0.028; with zotarolimus, 0.051; with idasanutlin, 0.07; in the assay with alisertib, 0.051; in [2] it was 0.163. For the same target, the log2 fold change was -0.028 with gefitinib, -0.126 in assay [3], 0.001 with lapatinib and 0.037 in the assay with pictilisib.
Turning to MEPCE (UniProt Q7L2J0), the log2 fold change is -0.706 (active) in assay [1]; 0.042 in the assay with filanesib; 0.042 in the assay with zotarolimus; 0.036 with idasanutlin; -0.093 in the assay with alisertib; -0.167 in assay [2]. The log2 fold change with gefitinib is 0.078; in assay [3], 0.013; with lapatinib it was 0.102; with pictilisib, -0.013.
Regarding LSR (UniProt Q86X29), the log2 fold change in assay [1] is 0.107; with filanesib, 0.116; in the assay with zotarolimus, -0.011; in the assay with idasanutlin it was -0.022; with alisertib, -0.122; in assay [2], 0.027. In addition, the log2 fold change was 0.021 in the assay with gefitinib, 0.033 in [3], -0.056 in the assay with lapatinib and 0.121 with pictilisib.
